This is a sample that favours compounds with a hit; in the whole collection about 6% have one here.
DRD3 agonist: agonists of human D3 dopamine receptor; P35462; D3R DiscoveRx beta-arrestin cells, luminescence, 90 min; max activation, %; 410,000 compounds, 0.58% hits; AID 652048; in the data active = max activation above about 30%; also: 0% is about no effect
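Agonist-mode cell screen: cells plated at 1500/well and incubated overnight at 37 °C, then exposed to library compounds for 90 min at 37 °C. Detection reagent was added for 30–60 min at room temperature, and luminescence was read.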
D1 potentiator: enhances dopamine response at the human D1 receptor. 360,000 compounds, 0.036% hits. potentiation, % at 10 µM. HEK293 TREx D1 cells, calcium flux, dopamine EC20 potentiation. P21728; in the data active = potentiation above about 30%; also: 0% is about no effect
Target sequence (P21728 whole entry, looked up): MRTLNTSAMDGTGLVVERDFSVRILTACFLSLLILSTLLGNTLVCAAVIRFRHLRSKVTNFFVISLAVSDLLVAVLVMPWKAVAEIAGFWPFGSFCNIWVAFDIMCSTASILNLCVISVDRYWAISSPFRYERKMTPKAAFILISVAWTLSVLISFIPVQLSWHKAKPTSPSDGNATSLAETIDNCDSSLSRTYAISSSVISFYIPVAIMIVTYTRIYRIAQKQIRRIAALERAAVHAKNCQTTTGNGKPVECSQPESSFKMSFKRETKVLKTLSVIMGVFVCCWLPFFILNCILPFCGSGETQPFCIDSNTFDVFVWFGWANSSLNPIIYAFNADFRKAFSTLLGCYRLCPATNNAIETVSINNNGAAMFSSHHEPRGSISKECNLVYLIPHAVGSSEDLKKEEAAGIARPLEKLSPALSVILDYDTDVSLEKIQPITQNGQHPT
D1 antagonist: antagonists of human D1 dopamine receptor; P21728; HEK293 TREx D1 cells, calcium flux, dopamine EC80; stronger effect = lower value; activity change, negative = inhibition, % at 10 µM; 360,000 compounds, 3.2% hits; AID 504652; in the data active = activity change below about -30%; also: % is scaled to controls: 0 for no effect and ±100 for the full control effect
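Tetracycline-induced HEK293 Trex D1 cells, force-coupled to calcium, dye-loaded; compounds added and read 180 s, then EC80 dopamine added and calcium flux tracked kinetically another 180 s.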
D1 agonist: agonists of human D1 dopamine receptor. P21728. HEK293 T-REx D1 cells, calcium flux, agonist mode. activation, % at 2 µM. 360,000 compounds, 1% hits; in the data active = activation above about 30%; also: 0% is about no effect
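Agonism was scored from calcium flux recorded over 180 s (1 read/s) after pintool compound addition, following a 10-cycle baseline. Cells were inducible force-coupled HEK293 TREx D1, plated overnight at 30 C and loaded with no-wash calcium dye.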
D3 antag: antagonists of human D3 dopamine receptor; P35462; D3R cells, DiscoveRx beta-arrestin luminescence, antagonist mode; stronger effect = lower value; max response, negative = inhibition, %; 360,000 compounds, 2.5% hits; in the data active = max response below about -50%; inconclusive = no clear call, values can overlap the other calls; also: % is scaled to controls: 0 for no effect and ±100 for the full control effect
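Cells expressing the human receptor were seeded at 1500 cells/well, incubated overnight at 37 degrees C in 5% CO2, then exposed to library compounds with dopamine controls for 90 minutes at 37 degrees C before luminescent detection.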
The depositor's hits bear a star; ? = inconclusive; / = not tested or not shown; ! = not active in a repeat.

SMILES	DRD3 agonist	D1 potentiator	D1 antagonist	D1 agonist	D3 antag
COc1ccc(C(=O)Nc2nnc(SCC(=O)Nc3ccc(NC(C)=O)cc3)s2)c(OC)c1	5	-2	-2	3	18
CCc1cccc(CC)c1NC(=O)c1c(C)oc2ccc(O)c(CN3CCN(C)CC3)c12	-18	0	-4	-1	/
CC(=O)c1cccc(NC(=O)CN(C)Cc2ccc(OC(F)F)cc2)c1	-29	-4	-35*	8	-22
COc1ccc(-c2nc(SCC(=O)Nc3ccc4c(c3)OCCO4)c(-c3ccc(F)cc3)[nH]2)cc1OC	7	-5	-14	2	/
CCN1CCN(C(=S)c2ccc(Br)cc2)CC1	-24	-6	-17	1	-55*
C=CC[C@@H](CC(=O)N(CCO)Cc1ccccc1)C(=O)N[C@H](C)COC(=O)[C@@H](CC=C)Cc1ccc(F)cc1	40*	/	/	/	162
Cc1ccc(CSc2ccc3nnc(CCNS(=O)(=O)c4ccc(C)cc4)n3n2)cc1	6	-2	-2	-1	/
CCCCc1nc(SCc2ccc([N+](=O)[O-])cc2)n[nH]1	-4	-1	-30*	1	-14
CCCCN(CCCC)C1=C(C(=O)c2ccccc2)N(CC)S(=O)(=O)c2ccccc21	-6	1	6	-2	/
CC(=O)Oc1cccc(N2C(=O)c3ccccc3C2=O)c1	-5	5	-31*	0	0
O=C(CSCC(=O)N1CCCCC1)Nc1nc(-c2ccccc2)c(-c2ccccc2)s1	-12	1	24	0	-51*
CCc1nc(NC(C)(C)C)c2cnn(-c3ccccc3)c2n1	3	6	32	32*	-6
COc1ccccc1-c1noc(CSc2nnc(Cc3ccccc3)n2-c2ccc(C)c(C)c2)n1	18	4	2	4	/
CCC(C)c1ccccc1OCCCCN1CCCC1 (centres undefined)	-27	-14	2	6	-72*
CC1(C)CC(=O)c2cc(OCC(=O)N3CCCCCC3)ccc2O1	-12	-1	-2	4	-71*
Cc1onc(-c2ccccc2Cl)c1C(=O)Nc1nnc(-c2cccc([N+](=O)[O-])c2)s1	4	15	39	41*	20
COc1ccc(OCC(=O)c2c(O)c3ccccc3oc2=O)cc1	14	-2	-3	1	-114*
CN(Cc1ccon1)C(=O)CC1C(=O)NCCN1Cc1ccccc1C(F)(F)F (centres undefined)	4	1	-12	0	3
Cc1ccc(N2CCN(C(=O)c3cn(C)c4ccc(S(=O)(=O)N5CCC(C)CC5)cc4c3=O)CC2C)cc1 (centres undefined)	0	-1	6	3	/
C=C(C)Cn1c(SCC(=O)Nc2cccc(C)c2)nc2sc3c(c2c1=O)CCCC3	34*	-3	19	3	/
O=S(=O)(c1ccccc1)N(CC(O)CN1CCCC1)c1ccccc1 (centres undefined)	-16	/	-1	5	3
Cc1ccc2ccc(C(Nc3ccccc3)c3ccccc3)c(O)c2n1 (centres undefined)	-20	/	/	/	?
CCOc1cc(CNCCc2ccc(S(N)(=O)=O)cc2)ccc1OCC(=O)NC(C)(C)C	-24	-2	-1	2	14
COc1cccc(C2C(=O)N(C3CCCCC3)CC(=O)N2Cc2ccc(Cl)cc2)c1 (centres undefined)	-20	-1	26	1	/
O=[N+]([O-])c1cccc(/C=N\N=C2c3ccccc3-c3ccccc32)c1O	-13	5	-21	-1	-74*
SMILES	DRD3 agonist	D1 potentiator	D1 antagonist	D1 agonist	D3 antag
O=C(c1ccc([N+](=O)[O-])cc1)N(Cc1ccccc1)c1ccccn1	-16	-3	2	0	-55*
Cc1ccc(NC(=O)CN2C(=O)CSc3ccc(S(=O)(=O)N(C)C)cc32)cc1C	-13	3	-4	3	/
CNS(=O)(=O)c1cccc(C(=O)OCC(=O)/C=C2/N(C)c3ccccc3C2(C)C)c1	1	-6	-43*	18	18
Cc1ccc(-n2nc3c(c2NC(=O)c2ccccc2Br)CS(=O)C3)cc1 (centres undefined)	-2	-4	-43*	2	3
Cc1cc(Cl)c(S(=O)(=O)Nc2ccc3c(c2)OCO3)cc1OCC(N)=O	8	-4	-34*	3	0
CCc1nc(NCC2CCCO2)c(C#N)c2c1COC(C)(C)C2 (centres undefined)	8	-2	-35*	1	20
Nc1nonc1-n1nnc(C(=O)N/N=C/c2cccc(Cl)c2)c1CSc1ccc(Cl)cc1	3	-1	-14	3	11
COc1ccc(C)cc1-n1nnc(-c2nc(-c3ccccc3Cl)no2)c1N	5	-5	-6	7	/
CC1Nc2ncnc(N3CCc4ccccc4C3)c2N(Cc2ccc(Cl)cc2)C1=O (centres undefined)	-18	-2	-10	3	0
C=CCc1ccccc1OCCSc1nc(-c2ccccc2F)nc2cc(=O)[nH]n12	0	-8	-9	4	/
COc1ccc2c(CCNC(=O)Nc3ccccc3)c[nH]c2c1	-1	0	-19	5	-2
NC(=O)OCC(COC(N)=O)c1ccccc1	17	4	-39*	1	-22
CCOC(=O)c1ccc(OC(=O)c2cn(-c3ccc(C)cc3)c(=O)c3ccccc23)cc1	4	6	18	2	/
Cc1sc(-n2c(C)cc(/C=C3\SC(=S)NC3=O)c2C)c(C#N)c1C	-21	-1	19	9	-71*
O=S(=O)(c1cccc(C(F)(F)F)c1)N(CCCN1CCOCC1)Cc1cccs1	-19	-9	-15	7	-80*!
Cc1cc2c(s1)c(C#N)c(C(=O)NCc1ccccc1F)n2C	/	-6	-30	4	/
c1ccc(-c2ccccc2OCCCCN2CCCCC2)cc1	-38	-6	-8	9	-71*
C#CC(CC)(CC)NC(=S)Nc1ccc(S(N)(=O)=O)cc1	-8	-1	-43*	2	-25
c1ccc(N2CCN(Cc3ccc4c(c3)OCO4)CC2)nc1	47*	/	/	/	?
O=C(Nc1nccc(-c2cccs2)n1)c1ccccc1Cl	-5	-4	-38*	-2	-23
Cc1ccc(NC(=O)COC(=O)CCc2c(C)nc3ncnn3c2C)cc1	32*	/	/	/	-12
c1ccc(COc2cccc(CN3CCc4ccccc4C3)c2)cc1	-23	-2	2	4	-87*
CCOC(=O)c1cc(-c2ccccc2)n(CC(=O)Nc2ccccc2OCC)c1C	1	0	9	1	/
N#C/C(=C/c1ccc(N2CCCCCC2)o1)c1cccc(F)c1	-22	-8	-4	3	-61*
COc1cc(SC)ccc1C(=O)NCCOc1c(C)cc(C)cc1C	-3	-1	15	22	-83*

From PubChem BioAssay
